High-throughput results: PubChem BioAssay, Broad Institute
This is a sample that favours compounds with a hit; in the whole collection about 8.1% have one here.
PD-1 reversal: reversal of PD-1 mediated T-cell inhibition | activation, % (concentration not given with the values) | primary human CD4 T cells, PD-L1 beads, CellTiter-Glo 96 h | AID 2316 | 29,000 tested, under 10 active; call rule not given here;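 further: 0% = median vehicle wells and 100% = positive control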
MITF inhib: MITF inhibition; TRPM1 promoter luciferase, luminescence, 24 h; inhibition, % (test concentration not listed); 37,000 compounds, 0.28% hits; AID 2240; in the data active means inhibition above about 85%; inconclusive means no clear call, values can overlap the other calls; inactive means below about 68%;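 further: human melanocyte line stably carrying TRPM1 promoter luciferase reporter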
Hedgehog inh: Sonic Hedgehog pathway inhibition | Shh-LIGHT2 Gli-luciferase reporter, 30 h | AID 2313 | 22,000 compounds, 2.1% hits | inhibition, % (no concentration beside the values);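 active means mean inhibition across valid replicates above about 65%, limit read from the data; inconclusive means mean under the limit, yet half or more replicates past it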;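 further: pathway switched on by Shh-conditioned medium diluted 1 in 25 in low serum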
NOMO-1 viab: STK33 inhibitor candidate reducing NOMO-1 cell viability. NOMO-1 AML viability, CellTiter-Glo luminescence, 72 h. AID 2330. inhibition, % (no concentration beside the values). 37,000 compounds, 7.5% hits; in the data active means inhibition above about 80%; inconclusive means no clear call, values can overlap the other calls
* marks the source's active call; other numbers are inactive results.

C[C@@H]1CN([C@H](C)CO)C(=O)Cc2cc(NC(=O)Nc3cccc4ccccc34)ccc2O[C@@H]1CN(C)S(C)(=O)=O was read as PD-1 reversal 0.5, MITF inhib 6.9 and NOMO-1 viab 2.9.
C[C@@H]1CN([C@@H](C)CO)C(=O)c2cccc(NC(=O)Nc3ccc(C(F)(F)F)cc3)c2O[C@H]1CN(C)C(=O)Nc1cccc2ccccc12 was read as PD-1 reversal -4.2, MITF inhib 39.8, Hedgehog inh -150.4 and NOMO-1 viab 106.0*.
For COc1ccc(NC(=O)Nc2ccc3c(c2)CC(=O)N([C@@H](C)CO)C[C@@H](C)[C@@H](CN(C)Cc2ccc(C(=O)Nc4ccccc4N)cc2)O3)cc1 the results were PD-1 reversal 1.4, MITF inhib -8.9 and NOMO-1 viab 86.4*.
CC1=C(C(=O)Nc2ccccc2C)C(c2cccnc2)n2nc(SCc3ccccc3)nc2N1 (stereo unspecified) was read as PD-1 reversal -0.5, MITF inhib -2.4 and NOMO-1 viab -3.8.
Screening COc1cc(OC)cc(C2C(C#N)=C(N)Oc3n[nH]c(-c4cccnc4)c32)c1 (stereo unspecified) returned MITF inhib 4.1 and NOMO-1 viab 0.6.
For Cc1ccc(NC(=O)C(C)Sc2nnc(-c3cccc([N+](=O)[O-])c3)n2C)cc1 (stereo unspecified) the results were PD-1 reversal 1.6, MITF inhib -13.4 and NOMO-1 viab 7.5.
Screening C[C@H](CO)N1C[C@H](C)[C@H](CN(C)Cc2ccc(-c3ccccc3)cc2)Oc2ccc(NS(=O)(=O)c3cn(C)cn3)cc2C1=O returned PD-1 reversal 0.7, MITF inhib 7.2, Hedgehog inh -23.9 and NOMO-1 viab 1.0.
Screening Cc1ccc(S(=O)(=O)N(C)C[C@H]2Oc3ccc(NC(=O)Nc4ccc(C(F)(F)F)cc4)cc3CC(=O)N([C@H](C)CO)C[C@H]2C)cc1 returned PD-1 reversal -3.5, MITF inhib 23.4, Hedgehog inh 7.4 and NOMO-1 viab 114.6*.
C[C@@H]1CN([C@@H](C)CO)C(=O)c2cccc(NC(=O)CCCCCC(=O)Nc3ccccc3N)c2O[C@@H]1CN(C)S(=O)(=O)c1ccc(Cl)cc1 was read as PD-1 reversal -0.8, MITF inhib 11.7 and NOMO-1 viab 121.1*.
`O=C(CCN1C(=O)C2C3C=CC(C3)C2C1=O)Oc1cccc2cccnc12` (stereo unspecified) gave PD-1 reversal -12.6, MITF inhib 9.1 and NOMO-1 viab 113.3*.
Screening C[C@@H]1CN([C@H](C)CO)C(=O)Cc2cc(NC(=O)NC3CCCCC3)ccc2O[C@@H]1CN(C)Cc1ccc(Oc2ccccc2)cc1 returned PD-1 reversal -2.8, MITF inhib 28.4 and NOMO-1 viab 110.9*.
For Cc1ccc(-n2c(C)nnc2SCC(=O)Nc2cc(C(F)(F)F)ccc2Cl)cc1 the results were PD-1 reversal -1.4, MITF inhib 6.7 and NOMO-1 viab 35.2.
Screening O=C(c1nn2c(C(F)(F)F)cc(-c3cccs3)nc2c1Cl)N1CCCc2ccccc21 returned PD-1 reversal -16.2, MITF inhib -18.9, Hedgehog inh 46.7 and NOMO-1 viab 107.4*.
For C[C@@H]1CN([C@H](C)CO)C(=O)c2cc(NS(=O)(=O)c3cccs3)ccc2O[C@H]1CN(C)Cc1ccc(-c2ccccc2)cc1 the results were MITF inhib -2.9 and NOMO-1 viab 20.4.
`COc1cc(-c2coc3cc(OCc4ccccc4)c(OC)c(O)c3c2=O)cc(OCc2ccccc2)c1OC` gave MITF inhib -18.1, Hedgehog inh 9.8 and NOMO-1 viab 10.9.
For COC(=O)c1ccc(NC(=O)CN(c2ccccc2Br)S(C)(=O)=O)cc1 the results were PD-1 reversal 1.4, MITF inhib 0.3 and NOMO-1 viab 14.9.
C[C@H](CO)N1C[C@H](C)[C@H](CN(C)S(=O)(=O)c2ccc(F)cc2)Oc2ccc(NC(=O)Nc3ccc(F)cc3)cc2CC1=O was read as PD-1 reversal -2.0, MITF inhib 33.2, Hedgehog inh -104.0 and NOMO-1 viab 125.8*.
`C[C@H](CO)N1C[C@H](C)[C@H](CN(C)Cc2ccc(C(F)(F)F)cc2)Oc2c(NC(=O)CCCCCC(=O)Nc3ccccc3N)cccc2C1=O` gave PD-1 reversal -0.1, MITF inhib 8.0 and NOMO-1 viab 114.6*.
`Cc1[nH]n2c(=O)c3c(nc2c1-c1ccccc1)CCC3` gave PD-1 reversal -0.7, MITF inhib 19.7, Hedgehog inh -17.9 and NOMO-1 viab 106.4*.
Screening COc1ccc(NC(=O)Nc2ccc3c(c2)CC(=O)N([C@H](C)CO)C[C@H](C)[C@H](CN(C)Cc2ccc(Cl)c(Cl)c2)O3)cc1 returned PD-1 reversal 2.1, MITF inhib -7.7, Hedgehog inh 1.2 and NOMO-1 viab 68.8.
C[C@H]1CN([C@@H](C)CO)C(=O)Cc2cc(NC(=O)Nc3ccc(F)cc3)ccc2O[C@@H]1CN(C)Cc1ccc(C(F)(F)F)cc1 was read as MITF inhib 14.3, Hedgehog inh -13.1 and NOMO-1 viab 117.3*.
For COc1ccc(NC(=O)Nc2ccc3c(c2)CC(=O)N([C@@H](C)CO)C[C@H](C)[C@H](CN(C)Cc2ccc(C(=O)Nc4ccccc4N)cc2)O3)cc1 the results were PD-1 reversal -2.5, MITF inhib 25.8 and NOMO-1 viab 125.7*.
For COC(=O)CSc1nnc(-c2ccccc2)o1 the results were PD-1 reversal -0.4, MITF inhib 0.2 and NOMO-1 viab -6.2.
For COc1ccc(CN(C)C[C@@H]2Oc3ccc(NS(=O)(=O)c4ccc(Cl)cc4)cc3CC(=O)N([C@@H](C)CO)C[C@@H]2C)cc1 the results were PD-1 reversal 0.8, MITF inhib -1.5 and NOMO-1 viab 9.1.
Cc1cc(C(=O)Nc2cccc3c2O[C@@H](CN(C)C(=O)Nc2ccc(F)cc2)[C@@H](C)CN([C@H](C)CO)C3=O)n(C)n1 was read as MITF inhib -12.3, Hedgehog inh 26.2 and NOMO-1 viab 25.0.
C[C@@H]1CN([C@H](C)CO)C(=O)Cc2cc(NC(=O)CCC(F)(F)F)ccc2O[C@@H]1CN(C)Cc1ccc(Oc2ccccc2)cc1 was read as PD-1 reversal -6.0, MITF inhib 36.5, Hedgehog inh inconclusive and NOMO-1 viab 83.6*.
Cc1ccc(-c2nc(SCC(=O)Nc3cccc(Br)c3)n[nH]2)cc1 was read as MITF inhib -6.0 and NOMO-1 viab 9.8.
Screening C[C@@H]1CN([C@@H](C)CO)C(=O)c2cccc(NC(=O)c3ccc(-c4nccs4)cc3)c2O[C@H]1CN(C)Cc1ccc2c(c1)OCO2 returned PD-1 reversal -4.0, MITF inhib 21.9, Hedgehog inh -40.7 and NOMO-1 viab 103.0*.
For C[C@H]1CN([C@@H](C)CO)C(=O)c2cc(NC(=O)Nc3ccccc3)ccc2O[C@@H]1CN(C)Cc1ccc(Cl)c(Cl)c1 the results were PD-1 reversal 1.0, MITF inhib -1.6 and NOMO-1 viab 17.8.
Screening Cc1c(C)c(C)c(CN2C(=O)c3ccccc3C2=O)c(C)c1C returned PD-1 reversal -3.7, MITF inhib -6.3, Hedgehog inh 19.9 and NOMO-1 viab 18.4.
Screening C[C@H](CO)N1C[C@H](C)[C@H](CN(C)S(C)(=O)=O)Oc2c(NC(=O)Nc3ccccc3)cccc2C1=O returned MITF inhib -6.7, Hedgehog inh 14.6 and NOMO-1 viab -7.6.
Screening C[C@H](CO)N1C[C@H](C)[C@H](CN(C)Cc2ccc(Oc3ccccc3)cc2)Oc2ccc(NC(=O)Nc3cccc4ccccc34)cc2CC1=O returned PD-1 reversal -0.6, MITF inhib -11.2, Hedgehog inh 7.6 and NOMO-1 viab 9.6.
Screening Cc1cc(C)c(S(=O)(=O)N2CCN(CC(O)COc3ccc4ccccc4c3)CC2)c(C)c1 (stereo unspecified) returned PD-1 reversal -1.5, MITF inhib 43.4 and NOMO-1 viab 22.8.
For Cc1noc(C)c1S(=O)(=O)Nc1cccc2c1O[C@H](CN(C)Cc1ccc(C(=O)O)cc1)[C@@H](C)CN([C@H](C)CO)C2=O the results were PD-1 reversal 1.0, MITF inhib -0.4, Hedgehog inh -19.9 and NOMO-1 viab -6.1.
